The experiment concerns the target AT4G31550 (Arabidopsis thaliana, UniProt Q9SV15 228-325). Put plainly: DPI-ELISA; DPI-ELISA, streptavidin 384-well plate, 1-2 pmol biotinylated dsDNA per well, crude native E. coli extract, anti-His detection; buffer as in Brand et al. [46],; high values mean tight binding. The following applies: tags: C-terminal His (pET-DEST42); label: 5' biotin on forward strand; dsDNA, one strand shown. (In general: An ELISA detects its analyte on a solid surface through an enzyme-linked reagent.)
Chain of AT4G31550 (Q9SV15 228-325): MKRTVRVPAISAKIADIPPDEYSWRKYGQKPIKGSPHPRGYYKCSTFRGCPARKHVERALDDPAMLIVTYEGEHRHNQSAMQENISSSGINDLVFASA
The sequence AAAAAATTTTGTGGTGTTTCGCCACCAAAA registered a binding signal of 0.715 ± 0.0495 absorbance.

AAAAAAGTTTCTGCTTTCCCTTTCGTAAAA: the binding signal is 0.665 ± 0.205 absorbance.

Sequence AAAAAATGCCATTGTACCTGTGTTCGAAAA had a binding signal of 0.395 ± 0.0354 absorbance.

Consider AAAAAACGCATCATAGCTACGCCCCAAAAA, for which the binding signal was found to be 0.62 ± 0.0849 absorbance.

As for AAAAAAATGGTGCCGCTGAGCAAATTAAAA, the binding signal is 0.555 ± 0.12 absorbance.

Consider AAAAAATTTGGTCTTCGTCCTCGCTTAAAA, for which the binding signal stood at 0.9 ± 0.0707 absorbance.

The sequence AAAAAACATTGATAAAATCTCCAGGCAAAA showed a binding signal of 0.63 ± 0.141 absorbance.

Turning to AAAAAAATCTTTGCGTCGAGATTCTTAAAA, the binding signal was 0.59 ± 0.0707 absorbance.

Take AAAAAAGGTAATGCCGGTCCCAGTATAAAA: the binding signal was determined as 0.525 ± 0.0778 absorbance.

AAAAAATCCCCCCGTTTCACTCTTGCAAAA displayed a binding signal of 0.66 ± 0.141 absorbance.

For AAAAAAACTATAGTCTTTGTCATGATAAAA, the binding signal was 0.64 ± 0.0707 absorbance.

In turn, AAAAAAAAGTGCCAACGTTCAAGAAAAA returned a binding signal of 0.38 ± 0.099 absorbance.

For the sequence AAAAAACACTTAACTGAGTGGGATTGAAAA, the binding signal was 0.705 ± 0.134 absorbance.

For AAAAAACCGTCTTATCTCTCGTCCCTAAAA, the binding signal was 0.565 ± 0.12 absorbance.

On to AAAAAAAGGGTGCTATTCGTCGACACAAAA, for which the binding signal came out at 0.63 ± 0.141 absorbance.

Regarding AAAAAAAGTTACCAGTACGCGTCGGGAAAA, the binding signal came out at 0.64 ± 0.141 absorbance.

In the case of AAAAAATCTTCTTGTTTCTTATTTCTAAAA, the binding signal worked out at 0.625 ± 0.12 absorbance.

As for AAAAAATATATTTTCAGCTTTAATCTAAAA, the binding signal stood at 0.685 ± 0.106 absorbance.

AAAAAATATGCTACTCCACCTTGATGAAAA displayed a binding signal of 0.67 ± 0.156 absorbance.

For the sequence AAAAAAGGTCCAGTCCACGTCATCAGAAAA, the binding signal is 1.84 ± 0.431 absorbance.

The sequence AAAAAAAGGTCATTGCTGCTGGTGTTAAAA returned a binding signal of 0.735 ± 0.106 absorbance.

Consider AAAAAATGACCAGGCCTCGAGCAAAAA, for which the binding signal turned out to be 0.665 ± 0.0636 absorbance.

For the sequence AAAAAACGCTTTCAGTTTTGATCTTAAAAA, the binding signal was found to be 0.495 ± 0.0778 absorbance.

As to AAAAAATTCACTTTTACCTTTGTGTTAAAA, the binding signal amounted to 0.555 ± 0.0919 absorbance.

As for AAAAAATTAGCTTATCCTTGCTTGTGAAAA, the binding signal amounted to 0.655 ± 0.134 absorbance.

The sequence AAAAAATTCCTGTCCGCTCTCGCTCCAAAA yielded a binding signal of 0.685 ± 0.148 absorbance.

AAAAAACTGCTTGCCCCTGTCTCCATAAAA had a binding signal of 0.67 ± 0.17 absorbance.

On to AAAAAAGACCGCAGCAAGAATTAAATAAAA, for which the binding signal amounted to 0.49 ± 0.141 absorbance.

For AAAAAATGGGGCTCTGGCCCACCGTAAAAA, the binding signal worked out at 0.525 ± 0.0778 absorbance.

For the sequence AAAAAACATCGCTGTCGTTGACGTTGAAAA, the binding signal was 3.48 ± 0.474 absorbance.

Consider AAAAAAAAGAGCCTGGGGGTTCGCATAAAA, for which the binding signal turned out to be 0.655 ± 0.0636 absorbance.

In turn, AAAAAAAAATGCTAGCGCGTACGTAAAAAA yielded a binding signal of 0.69 ± 0.17 absorbance.

On to AAAAAAAACTCCCATACTACAACCGAAAAA, for which the binding signal is 0.53 ± 0.099 absorbance.

AAAAAACGTTAACACTGATTTAGGGTAAAA returned a binding signal of 0.595 ± 0.0778 absorbance.

AAAAAATTAGACGCTACACTTACGGTAAAA registered a binding signal of 0.665 ± 0.106 absorbance.

As for AAAAAAACCCGTGCCTGCCTATTGCAAAAA, the binding signal is 0.395 ± 0.0495 absorbance.

Consider AAAAAATTCAAAATGATCACTACGGGAAAA, for which the binding signal came to 0.545 ± 0.0778 absorbance.

The sequence AAAAAAGTTTCCTACTTGTGTCTGTGAAAA showed a binding signal of 0.53 ± 0.0849 absorbance.

Source of the values: publication PMC3795721, “Screening for Protein-DNA Interactions by Automatable DNA-Protein Interaction ELISA”.
